Only some compounds are listed: those with a hit (about 8.7% of all), similar ones and a draw of the others.
Smad3 inh: Smad3/FoxH1 peptide binding inhibitors, primary screen, biochemical, TR-FRET | Mothers against decapentaplegic homolog 3 (Homo sapiens), P84022 | TR-FRET Smad3/Dy647-FoxH1 peptide binding, europium anti-His | inhibition, % at 25 µM | actives 0.29% (n = 88,000) | AID 630, 2007;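 active means compounds that reduce the energy-transfer binding signal between the protein and its labelled peptide by more than half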;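 further: 0% = Smad3 plus labelled peptide maximal FRET and 100% = peptide-only background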
PostGolgi yeast: phenotypic screen on post-Golgi transport, primary screen; post-Golgi transport phenotypic cell assay; inhibition, % at 10 µM; actives 0.9% (n = 98,000);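 further: yeast cells grown in 1536-well plates; yeast grown about 18 h at 30C before absorbance read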
hDAT+cocaine: changed hDAT dopamine uptake under cocaine IC80, either direction, primary screen, cocaine antagonist project, cell-based, LLC-PK1 hDAT, [14C]-dopamine uptake, MLSMR; Sodium-dependent dopamine transporter (Homo sapiens), Q01959; LLC-PK1 hDAT cells, [14C]-dopamine uptake with cocaine IC80; actives deviate in either direction; B-score at 10 µM; actives 1.3% (n = 110,000); AID 449768, 2010;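 active means Z score or B-score, a plate-position-corrected score, falls beyond the plate's 99.7% confidence bounds, in either direction; inactive means both scores lie inside the 99.7% bounds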;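 further: scored against the spread of the other compound wells on the same plate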
Cav32 inh: Cav3.2 calcium influx blockers – cell-based, Fluo-4 calcium fluorescence, FDSS, MLSMR library, primary screen; Voltage-dependent T-type calcium channel subunit alpha-1H (Homo sapiens), O95180; Cav3.2-expressing cells; stronger effect = lower value; B-score at 10 µM; actives 4% (n = 100,000);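 active means single-dose well whose peak fluorescence ratio is a statistical outlier from its plate by either plate-standardised score or position-corrected B-score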
Target sequence (O95180 whole entry, looked up): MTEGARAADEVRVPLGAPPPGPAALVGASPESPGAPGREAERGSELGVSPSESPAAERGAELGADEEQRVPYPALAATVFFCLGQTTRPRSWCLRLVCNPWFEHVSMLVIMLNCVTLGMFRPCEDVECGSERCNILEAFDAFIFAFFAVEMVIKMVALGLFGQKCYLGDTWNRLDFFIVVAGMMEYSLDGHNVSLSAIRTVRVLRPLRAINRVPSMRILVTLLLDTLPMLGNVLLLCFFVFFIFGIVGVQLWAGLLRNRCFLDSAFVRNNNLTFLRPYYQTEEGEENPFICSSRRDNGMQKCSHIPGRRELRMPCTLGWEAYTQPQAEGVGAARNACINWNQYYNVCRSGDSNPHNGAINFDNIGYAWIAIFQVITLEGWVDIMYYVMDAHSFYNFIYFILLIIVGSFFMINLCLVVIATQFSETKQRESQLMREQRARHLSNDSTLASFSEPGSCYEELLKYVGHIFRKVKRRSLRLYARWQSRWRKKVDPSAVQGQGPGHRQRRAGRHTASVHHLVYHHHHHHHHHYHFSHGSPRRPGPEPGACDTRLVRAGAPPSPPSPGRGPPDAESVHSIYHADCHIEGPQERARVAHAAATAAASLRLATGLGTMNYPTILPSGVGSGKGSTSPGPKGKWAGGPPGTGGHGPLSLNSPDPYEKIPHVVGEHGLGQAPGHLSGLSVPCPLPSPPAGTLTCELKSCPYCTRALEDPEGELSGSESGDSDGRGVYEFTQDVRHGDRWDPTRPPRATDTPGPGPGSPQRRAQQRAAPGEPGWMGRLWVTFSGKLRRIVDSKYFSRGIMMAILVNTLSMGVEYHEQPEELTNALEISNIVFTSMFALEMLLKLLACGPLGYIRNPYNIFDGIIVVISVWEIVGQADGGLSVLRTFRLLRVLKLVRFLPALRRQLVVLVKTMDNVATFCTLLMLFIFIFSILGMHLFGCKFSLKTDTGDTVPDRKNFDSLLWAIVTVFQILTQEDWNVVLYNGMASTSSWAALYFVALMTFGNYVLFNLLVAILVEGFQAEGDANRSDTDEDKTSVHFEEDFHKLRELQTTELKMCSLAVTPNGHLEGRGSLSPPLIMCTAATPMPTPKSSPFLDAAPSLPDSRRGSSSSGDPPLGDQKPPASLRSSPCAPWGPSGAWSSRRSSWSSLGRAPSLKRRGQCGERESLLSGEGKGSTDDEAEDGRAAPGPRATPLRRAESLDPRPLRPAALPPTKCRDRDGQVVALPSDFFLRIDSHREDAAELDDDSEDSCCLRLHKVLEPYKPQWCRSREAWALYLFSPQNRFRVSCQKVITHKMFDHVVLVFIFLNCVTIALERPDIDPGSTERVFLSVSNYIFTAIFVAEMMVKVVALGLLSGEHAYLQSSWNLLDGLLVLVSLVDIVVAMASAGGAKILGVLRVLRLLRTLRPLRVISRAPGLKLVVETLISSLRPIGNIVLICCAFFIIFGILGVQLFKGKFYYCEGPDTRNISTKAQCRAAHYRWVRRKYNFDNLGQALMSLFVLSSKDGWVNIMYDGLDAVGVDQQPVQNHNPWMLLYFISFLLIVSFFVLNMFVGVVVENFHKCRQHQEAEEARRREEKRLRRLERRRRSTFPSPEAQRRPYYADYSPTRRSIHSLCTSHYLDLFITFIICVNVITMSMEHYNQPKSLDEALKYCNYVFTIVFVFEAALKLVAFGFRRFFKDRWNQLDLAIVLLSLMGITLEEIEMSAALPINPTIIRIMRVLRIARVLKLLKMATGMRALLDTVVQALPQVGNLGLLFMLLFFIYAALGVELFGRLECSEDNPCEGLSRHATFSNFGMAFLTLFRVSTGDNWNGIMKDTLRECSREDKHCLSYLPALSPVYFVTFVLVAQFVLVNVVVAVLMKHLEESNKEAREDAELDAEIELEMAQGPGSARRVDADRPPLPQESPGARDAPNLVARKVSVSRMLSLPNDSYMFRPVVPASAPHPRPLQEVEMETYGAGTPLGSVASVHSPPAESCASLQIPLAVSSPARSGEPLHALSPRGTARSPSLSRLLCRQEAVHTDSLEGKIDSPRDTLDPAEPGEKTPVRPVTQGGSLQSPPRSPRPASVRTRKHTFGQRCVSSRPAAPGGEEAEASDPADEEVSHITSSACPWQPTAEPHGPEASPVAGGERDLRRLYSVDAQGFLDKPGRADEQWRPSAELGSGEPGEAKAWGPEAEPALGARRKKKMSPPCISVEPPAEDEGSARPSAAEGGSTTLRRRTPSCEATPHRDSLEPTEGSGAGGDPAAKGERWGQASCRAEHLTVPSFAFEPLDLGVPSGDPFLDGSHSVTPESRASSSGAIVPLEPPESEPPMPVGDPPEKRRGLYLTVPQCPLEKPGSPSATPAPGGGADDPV
TNAP act mid DEA: human TNAP enzyme activators, primary screen, biochemical, luminescent, intermediate phosphate acceptor level. Alkaline phosphatase, tissue-nonspecific isozyme (Homo sapiens), P05186. purified TNAP, CDP-star luminescence, 100 mM DEA, 30 min; stronger effect = higher value; scale: 0 levamisole-inhibited, 1 vehicle-only enzyme. activation factor at 20 µM. 64,000 tested, under 10 active;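 active means activation factor of at least 2 at 20 µM, relative to controls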
PostGolgi ctrl: growth inhibition of yeast control strain, primary screen, counter-screen for post-Golgi transport modulator project; inhibition, % at 10 µM; actives 5% (n = 98,000); efflux-deficient yeast background strain, growth absorbance A615, 16 h
Starred values were filed as active, the others as inactive; x = no result given. Unless noted, no stated cut-off is given here; in the data, active means inhibition above about 30%; inactive means the rest.

SMILES | Smad3 inh | PostGolgi yeast | hDAT+cocaine | Cav32 inh | TNAP act mid DEA | PostGolgi ctrl
COc1ccc(N=CC2=C(Nc3ccc(OC)cc3)c3c(C)nn(-c4ccccn4)c3CC2)cc1 | 19 | x | -0.002 | -4.2* | x | x
Cc1cc(/C=N/n2cnnc2)c(C)n1-c1ccc(Cl)cc1Cl | 4 | 2 | 1.3 | -2.2 | 0.9 | 37*
O=C1CSC(c2ccccc2)N1CC12CC3CC(CC(O)(C3)C1)C2 (stereo not given) | 3 | -1 | 0.18 | 0.042 | 1 | 6
Cc1ccc(C)c(CN2CCNC2=O)c1 | 3 | -12 | 0.39 | 1.4 | 0.9 | 5
COc1ccc(NS(=O)(=O)c2ccc(SC)cc2)cc1 | -9 | 7 | 2.1 | -2.3 | 0.9 | 50*
COc1ccc(C[C@H]2CN3C(=NC[C@@H]3Cc3ccc(O)cc3)N2CCNC(=O)c2ccc(C)c(Br)c2)cc1 | x | x | -2.5* | -1.9 | x | x
Cc1ccc(NC(=O)c2ccc(-c3nn(C)c(=O)c4ccccc34)cc2)c(C)c1 | 16 | -4 | 0.43 | 0.79 | x | 41*
Cc1csc(NC(=O)Cc2c[nH]c3ccccc23)n1 | -2 | -5 | -0.88 | -4.1* | x | 7
CCOc1ccc(NC(=O)CN2CCN(C3c4ccccc4-c4ccccc43)CC2)cc1 | -6 | x | 0.45 | -2.4 | x | x
O=c1[nH]cnc2c1ncn2[C@H]1CC[C@@H](CO)O1 | x | x | 1.5 | -2 | x | x
CC[C@@H](CS(=O)(=O)O)[N+](=O)[O-] | 22 | x | x | x | x | x
COc1ccc(C(=O)NNC(=S)NC(=O)c2cc(-c3ccccc3)nc3ccccc23)cc1 | x | -5 | x | x | x | 3
COc1ccc(C2C(C(=O)N3CCOCC3)CCC(=O)N2c2ccc(OC)cc2)cc1 (stereo not given) | 14 | 3 | -0.52 | 0.83 | 1 | 14
CC(C)N1C(=O)C2C(C(=O)NCc3ccccc3)C3C=CC2(O3)C1C(=O)NC(C)(C)C (stereo not given) | -11 | 6 | -0.68 | -0.008 | 0.9 | 42*
N#Cc1ccccc1NC(=O)Nc1cccc(Cl)c1 | -3 | 3 | 0.0012 | x | 0.9 | -1
CCC(CC)n1[nH]c(=O)cc1N | -2 | 8 | -1.1 | -1.1 | 0.9 | 3
COc1ccccc1OCc1nc(Cc2ccc(Cl)cc2)no1 | -10 | 0 | -0.27 | -5.2* | 0.9 | 6
C=CCn1c(=O)c2c3c(sc2n2c(Nc4ccc(OC)cc4)nnc12)CCCC3 | 13 | 5 | -0.39 | -0.83 | 0.9 | 33*
Cc1ccc(C(=O)N2CCN3C(=O)c4ccccc4C23c2ccc(Cl)cc2)cc1 (stereo not given) | 0 | 21 | -0.18 | -5* | x | 39*
CC(C)c1ccccc1-n1c(SCC(=O)N2CCN(c3ccccc3)CC2)nnc1-c1cccnc1 | -14 | 15 | 2.9 | -4.4* | x | 24
Cc1noc(C)c1CSc1nc2ccccc2c(=O)n1-c1ccc(F)cc1F | 5 | 3 | x | x | 1 | 55*
Cc1nnc(SCC(=O)c2c(N)n(C)c(=O)n(C)c2=O)n1Cc1ccccc1 | 4 | -6 | -0.39 | 0.48 | 1 | -7
O=C(NCc1ccccc1)c1ccc(-c2ccc(F)cc2)o1 | -25 | 0 | 0.81 | -3.4 | x | 31*
C=CCNC(=O)CN1CCC(n2c(C)nc3cc(C(F)(F)F)ccc32)CC1 | x | 12 | 2.3 | 1.3 | x | 4
CCOC(=O)c1cnn(-c2ccc(C(C)C)cc2)c1NC(=O)C1CCC1 | x | 11 | 0.59 | -0.56 | x | 1
SMILES | Smad3 inh | PostGolgi yeast | hDAT+cocaine | Cav32 inh | TNAP act mid DEA | PostGolgi ctrl
COc1ccccc1OCCCc1c(C)n[nH]c1C | -9 | 109* | 0.13 | 0.33 | 0.9 | 100*
Cc1noc(C)c1CSc1nc2sc(C)c(C)c2c(=O)n1C1CCCC1 | 1 | 7 | -0.99 | -5.8* | 0.9 | -3
Cc1c(-c2nc(N)nc(Nc3ccccc3F)n2)oc2ccccc12 | 9 | 13 | -0.22 | -0.19 | 0.8 | 35*
CCSc1nnc(NC(=O)c2cc(C)on2)s1 | 3 | 1 | 0.87 | 0.35 | 1 | 33*
O=C(NCc1ccccc1)C1C2C=CC3(CN(Cc4cccnc4)C(=O)C13)O2 (stereo not given) | 1 | 6 | 0.087 | 0.013 | 1 | 4
Cc1n[nH]c(C)c1CCc1nc2c3ccccc3nc(SCC(=O)Nc3ccccc3F)n2n1 | 7 | 10 | 0.028 | 1 | x | 9
CCOc1ccc(OCCN2C(=O)NC3(CCCc4ccccc43)C2=O)cc1 (stereo not given) | -7 | 11 | 1 | -1.7 | 1 | 13
Cc1ccnc(NC(=O)C23CC4CC(CC(C4)C2)C3)c1 | -6 | -2 | 0.43 | -6.1* | 0.9 | 10
O=C(O)c1cccc(CN2C(=O)CSC2=O)c1 | -3 | -2 | 0.039 | 0.54 | 1.1 | 36*
COc1cccc(CNc2ncc(Br)cc2Br)c1O | 8 | 5 | -1 | -0.071 | 0.8 | 9
O=C(NCCOc1nc(N2CCOCC2)nc(N2CCOCC2)n1)Nc1ccccc1 | -2 | 13 | 1.2 | 0.6 | x | -2
CCOC(=O)c1sc(NC(=O)CSc2nnc(C(C)C)n2CC)nc1C | -14 | 9 | 2.5* | 0.094 | 1 | 13
CCOc1ccc(CCNC(=O)CCn2cccc2)cc1OCC | x | -3 | -4.3* | 0.018 | 0.9 | -2
COc1c(C)cc(S(=O)(=O)NC2CC(C)(C)NC(C)(C)C2)c(C)c1C | 5 | x | x | -0.22 | x | x
Cc1ccc(C(=O)NC(=S)N2CCN(C)CC2)cc1 | x | 2 | x | x | x | 15
COc1ccc(C2=NOC(C(=O)Nc3cc(C)on3)C2)cc1 (stereo not given) | 15 | 4 | -0.6 | 0.45 | x | 35*
Cc1ccccc1-c1nc(CS(=O)CC(=O)NCc2ccccc2)c(C)o1 (stereo not given) | 3 | 6 | 0.72 | -0.93 | 1 | 11
Cc1ccc(S(=O)(=O)N(c2cccc(C(F)(F)F)c2)C2C=CS(=O)(=O)C2)cc1 (stereo not given) | 5 | x | 0.0021 | 0.22 | 0.9 | x
C#CCN(C)Cc1ccccc1 | 12 | x | -0.18 | -0.85 | 0.9 | x
Cc1nn2c(N3CCN(c4ccccn4)CC3)cc(C(C)C)nc2c1-c1ccccc1 | -14 | 41* | -0.49 | -3.2 | 0.9 | 99*
CC(=O)c1cccc(NC(=O)Nc2cnn(Cc3ccc(Cl)cc3Cl)c2)c1 | 3 | 6 | -1 | -0.75 | x | 3
CCOC(=O)c1nc(N)c(=O)n(-c2ccc(C)cc2)n1 | -17 | x | -0.54 | 1.7 | x | x
